# Results reported in PubChem BioAssay (NCI).
# This is part of a sample that, as a whole, favours compounds with a hit. Of some 79,000 tested, about 15% had one in any assay. A number with no mark means an inactive call. Active and inactive are the calls of the source. Cut-off read from the data, not from the text of the source: active = growth inhibition above about 70%; inactive = the rest.
# Columns and labels:
# [1] = NCI Yeast Anticancer Drug Screen. Data for the rad52 strain (AID 147);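 note: 0% = growth of vehicle-treated control cultures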; conditions: S. cerevisiae rad52 mutant growth inhibition, stronger effect = higher value
# In short: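 DNA repair-defective yeast; compound exposure; growth scored against vehicle controls.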
# [2] = NCI Yeast Anticancer Drug Screen. Data for the wt1 strain (AID 149);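 note: 0% = growth of vehicle-treated wt1 cultures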; conditions: S. cerevisiae wt1 strain (SPY 50644) growth inhibition, stronger effect = higher value
# In short: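 Each compound is tested on wt1 yeast and the loss of growth versus vehicle gives the inhibition value.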
# [3] = NCI Yeast Anticancer Drug Screen. Data for the rad50EPP+ strain (AID 151);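 note: 0% = growth of vehicle-treated control cultures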; conditions: S. cerevisiae rad50 mutant strain, stronger effect = higher value
# In short: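 rad50EPP+ yeast treated with test compounds. Readout: growth vs vehicle control.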
# [4] = NCI Yeast Anticancer Drug Screen. Data for the mgt1 strain (AID 153); conditions: S. cerevisiae mgt1 mutant growth inhibition, stronger effect = higher value
# In short: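 Growth inhibition relative to vehicle controls was scored for the mgt1 yeast strain after compound exposure.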
# [5] = NCI Yeast Anticancer Drug Screen. Data for the rad50 strain (AID 155);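 note: 0% = growth of vehicle-only cultures of the same strain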; conditions: S. cerevisiae rad50 strain growth inhibition, stronger effect = higher value
# In short: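 Vehicle-treated cultures provide the reference for the growth inhibition reported for compound-exposed, repair-deficient yeast.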
# [6] = NCI Yeast Anticancer Drug Screen. Data for the mec2-1 strain (AID 157); conditions: S. cerevisiae mec2-1 strain, stronger effect = higher value
# In short: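 Growth inhibition is read against vehicle-treated controls after compound exposure of the mec2-1 yeast strain, which is defective in DNA damage repair or cell cycle control.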
# [7] = NCI Yeast Anticancer Drug Screen. Data for the rad14 strain (AID 159);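 note: 0% = growth of vehicle-treated control cultures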; conditions: S. cerevisiae rad14 strain growth inhibition, stronger effect = higher value
# In short: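 Inhibition of growth is reported for a repair-deficient yeast mutant following compound treatment, calculated relative to cultures that received vehicle.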
# [8] = NCI Yeast Anticancer Drug Screen. Data for the sgs1 mgt1 strain (AID 161);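 note: 0% = growth of cultures given vehicle only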; conditions: S. cerevisiae sgs1 mgt1 strain, stronger effect = higher value
# In short: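 This yeast growth screen uses a strain with defined DNA-repair lesions; compound-treated growth is compared with vehicle-treated growth.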
# [9] = NCI Yeast Anticancer Drug Screen. Data for the CLN2oe strain (AID 163);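 note: 0% = growth of vehicle-only control cultures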; conditions: S. cerevisiae CLN2oe strain, stronger effect = higher value
# In short: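 Compound-treated yeast; growth vs vehicle ctrl = % inhibition. Genetically altered strain (cell-cycle control).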
# [10] = NCI Yeast Anticancer Drug Screen. Data for the cln2 rad14 strain (AID 165);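 note: 0% = growth equal to vehicle treated cultures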; conditions: S. cerevisiae cln2 rad14 strain, stronger effect = higher value
# In short: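 Growth inhibition, relative to vehicle-treated controls, is the read-out. The test organism is a yeast strain with defined genetic alterations, cln2 rad14.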
# [11] = NCI Yeast Anticancer Drug Screen. Data for the bub3 strain (AID 167); conditions: S. cerevisiae bub3 mutant strain, stronger effect = higher value
# In short: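 Mutant yeast screening strain plus compound; vehicle-treated cultures serve as the 0% inhibition reference.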
# [12] = NCI Yeast Anticancer Drug Screen. Data for the wt2 strain (AID 169); conditions: S. cerevisiae wt2 strain growth inhibition, stronger effect = higher value
# In short: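 Compound exposure of yeast; growth compared with vehicle controls; inhibition reported.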
# [13] = NCI Yeast Anticancer Drug Screen. Data for the sgs1 strain (AID 173);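 note: 0% = growth of vehicle-only control cultures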; conditions: S. cerevisiae sgs1 mutant, stronger effect = higher value
# In short: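 Compounds applied to genetically altered yeast; growth compared with vehicle-treated cultures to give % inhibition.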
# [14] = NCI Yeast Anticancer Drug Screen. Data for the mlh1 rad18 strain (AID 175); conditions: S. cerevisiae mlh1 rad18 strain growth inhibition, stronger effect = higher value
# In short: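 Cells of a genetically altered yeast strain, deficient in DNA damage repair, were treated with compound. Their growth was then compared with that of vehicle-treated cultures to give inhibition.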
# [15] = NCI Yeast Anticancer Drug Screen. Data for the rad18 strain (AID 177); conditions: S. cerevisiae rad18 mutant growth inhibition, stronger effect = higher value
# In short: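 Compounds are applied to a repair-deficient yeast strain, and growth is compared with that of vehicle-treated cultures to give percent inhibition.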
# [16] = at 5.0 µM (retest, dose inferred, filed as 0.5)
# [17] = at 50.0 µM (retest, dose inferred, filed as 5.0)
smiles,measurement,setting,value
O=S(=O)(NNc1ccccc1)c1ccccc1,growth inhibition,[1]; at 1.2 µM,-1%
same,growth inhibition,[1]; at 3.7 µM,4%
same,growth inhibition,[1]; at 11.0 µM,15%
same,growth inhibition,[1]; at 33.0 µM,62%
same,growth inhibition,[1]; at 100.0 µM,97% (active)
same,growth inhibition,[2]; at 1.2 µM,-1%
same,growth inhibition,[2]; at 3.7 µM,-1%
same,growth inhibition,[2]; at 11.0 µM,4%
same,growth inhibition,[2]; at 33.0 µM,11%
same,growth inhibition,[2]; at 100.0 µM,45%
same,growth inhibition,[3]; at 1.2 µM,-1%
same,growth inhibition,[3]; at 3.7 µM,1%
same,growth inhibition,[3]; at 11.0 µM,14%
same,growth inhibition,[3]; at 33.0 µM,71% (active)
same,growth inhibition,[3]; at 100.0 µM,94% (active)
same,growth inhibition,[4]; at 1.2 µM,-3%
same,growth inhibition,[4]; at 3.7 µM,-1%
same,growth inhibition,[4]; at 11.0 µM,8%
same,growth inhibition,[4]; at 33.0 µM,14%
same,growth inhibition,[4]; at 100.0 µM,82% (active)
same,growth inhibition,[5]; at 1.2 µM,4%
same,growth inhibition,[5]; at 3.7 µM,18%
same,growth inhibition,[5]; [16],-20%
same,growth inhibition,[5]; at 11.0 µM,27%
same,growth inhibition,[5]; at 33.0 µM,60%
same,growth inhibition,[5]; [17],16%
same,growth inhibition,[5]; at 50.0 µM,73.5% (active)
same,growth inhibition,[5]; at 100.0 µM,95% (active)
same,growth inhibition,[6]; at 1.2 µM,-6%
same,growth inhibition,[6]; at 3.7 µM,-5%
same,growth inhibition,[6]; [16],-12%
same,growth inhibition,[6]; at 11.0 µM,-3%
same,growth inhibition,[6]; at 33.0 µM,26%
same,growth inhibition,[6]; [17],15%
same,growth inhibition,[6]; at 50.0 µM,19.1%
same,growth inhibition,[6]; at 100.0 µM,92% (active)
same,growth inhibition,[7]; at 1.2 µM,-2%
same,growth inhibition,[7]; at 3.7 µM,3%
same,growth inhibition,[7]; at 11.0 µM,8%
same,growth inhibition,[7]; at 33.0 µM,18%
same,growth inhibition,[7]; at 100.0 µM,44%
same,growth inhibition,[8]; [16],0%
same,growth inhibition,[8]; [17],9%
same,growth inhibition,[8]; at 50.0 µM,36.6%
same,growth inhibition,[9]; at 1.2 µM,0%
same,growth inhibition,[9]; at 3.7 µM,-1%
same,growth inhibition,[9]; at 11.0 µM,5%
same,growth inhibition,[9]; at 33.0 µM,34%
same,growth inhibition,[9]; at 100.0 µM,85% (active)
same,growth inhibition,[10]; [16],-44%
same,growth inhibition,[10]; [17],-3%
same,growth inhibition,[10]; at 50.0 µM,16.1%
same,growth inhibition,[11]; at 1.2 µM,-4%
same,growth inhibition,[11]; at 3.7 µM,-7%
same,growth inhibition,[11]; [16],-4%
same,growth inhibition,[11]; at 11.0 µM,1%
same,growth inhibition,[11]; at 33.0 µM,45%
same,growth inhibition,[11]; [17],23%
same,growth inhibition,[11]; at 50.0 µM,11.7%
same,growth inhibition,[11]; at 100.0 µM,93% (active)
same,growth inhibition,[12]; at 1.2 µM,-2%
same,growth inhibition,[12]; at 3.7 µM,-1%
same,growth inhibition,[12]; at 11.0 µM,2%
same,growth inhibition,[12]; at 33.0 µM,16%
same,growth inhibition,[12]; at 100.0 µM,67%
same,growth inhibition,[13]; at 1.2 µM,-1%
same,growth inhibition,[13]; at 3.7 µM,-1%
same,growth inhibition,[13]; at 11.0 µM,6%
same,growth inhibition,[13]; at 33.0 µM,34%
same,growth inhibition,[13]; at 100.0 µM,90% (active)
same,growth inhibition,[14]; [16],-25%
same,growth inhibition,[14]; [17],51%
same,growth inhibition,[14]; at 50.0 µM,54.5%
same,growth inhibition,[15]; at 1.2 µM,-1%
same,growth inhibition,[15]; at 3.7 µM,3%
same,growth inhibition,[15]; at 11.0 µM,22%
same,growth inhibition,[15]; at 33.0 µM,47%
same,growth inhibition,[15]; at 100.0 µM,91% (active)
CCCCCc1c(CCCC)c(=O)[nH]c2cc(CNCC(OC)OC)ccc12,growth inhibition,[1]; at 1.2 µM,15%
same,growth inhibition,[1]; at 3.7 µM,11%
same,growth inhibition,[1]; at 11.0 µM,26%
same,growth inhibition,[1]; at 33.0 µM,98% (active)
same,growth inhibition,[1]; at 100.0 µM,94% (active)
same,growth inhibition,[2]; at 1.2 µM,1%
same,growth inhibition,[2]; at 3.7 µM,7%
same,growth inhibition,[2]; at 11.0 µM,20%
same,growth inhibition,[2]; at 33.0 µM,98% (active)
same,growth inhibition,[2]; at 100.0 µM,94% (active)
same,growth inhibition,[3]; at 1.2 µM,-8%
same,growth inhibition,[3]; at 3.7 µM,-9%
same,growth inhibition,[3]; at 11.0 µM,3%
same,growth inhibition,[3]; at 33.0 µM,10%
same,growth inhibition,[3]; at 100.0 µM,93% (active)
same,growth inhibition,[4]; at 1.2 µM,-15%
same,growth inhibition,[4]; at 3.7 µM,-11%
same,growth inhibition,[4]; at 11.0 µM,58%
same,growth inhibition,[4]; at 33.0 µM,98% (active)
same,growth inhibition,[4]; at 100.0 µM,94% (active)
same,growth inhibition,[5]; at 1.2 µM,14%
same,growth inhibition,[5]; at 3.7 µM,19%
same,growth inhibition,[5]; [16],8%
same,growth inhibition,[5]; at 11.0 µM,52%
same,growth inhibition,[5]; at 33.0 µM,98% (active)
same,growth inhibition,[5]; [17],96% (active)
same,growth inhibition,[5]; at 50.0 µM,88.9% (active)
same,growth inhibition,[5]; at 100.0 µM,93% (active)
same,growth inhibition,[6]; at 1.2 µM,-9%
same,growth inhibition,[6]; at 3.7 µM,-9%
same,growth inhibition,[6]; [16],-7%
same,growth inhibition,[6]; at 11.0 µM,7%
same,growth inhibition,[6]; at 33.0 µM,98% (active)
same,growth inhibition,[6]; [17],98% (active)
same,growth inhibition,[6]; at 50.0 µM,91.3% (active)
same,growth inhibition,[6]; at 100.0 µM,95% (active)
same,growth inhibition,[7]; at 1.2 µM,-23%
same,growth inhibition,[7]; at 3.7 µM,24%
same,growth inhibition,[7]; at 11.0 µM,89% (active)
same,growth inhibition,[7]; at 33.0 µM,98% (active)
same,growth inhibition,[7]; at 100.0 µM,93% (active)
same,growth inhibition,[8]; [16],8%
same,growth inhibition,[8]; [17],46%
same,growth inhibition,[8]; at 50.0 µM,91% (active)
same,growth inhibition,[10]; [16],26%
same,growth inhibition,[10]; [17],95% (active)
same,growth inhibition,[10]; at 50.0 µM,86.5% (active)
same,growth inhibition,[11]; at 1.2 µM,-6%
same,growth inhibition,[11]; at 3.7 µM,4%
same,growth inhibition,[11]; [16],19%
same,growth inhibition,[11]; at 11.0 µM,31%
same,growth inhibition,[11]; at 33.0 µM,98% (active)
same,growth inhibition,[11]; [17],97% (active)
same,growth inhibition,[11]; at 50.0 µM,91.2% (active)
same,growth inhibition,[11]; at 100.0 µM,94% (active)
same,growth inhibition,[12]; at 1.2 µM,7%
same,growth inhibition,[12]; at 3.7 µM,11%
same,growth inhibition,[12]; at 11.0 µM,28%
same,growth inhibition,[12]; at 33.0 µM,98% (active)
same,growth inhibition,[12]; at 100.0 µM,94% (active)
